Measurements from PMC11006913.

Legend:
Experiment in all cases: PBM; 200 nM protein, PBS
Settings in all cases: dsDNA, one strand shown
HOXA2 [1] = target: HOXA2 (Homo sapiens, UniProt O43364 129-215, R185T)
HOXA2 [2] = target: HOXA2 (Homo sapiens, UniProt O43364 129-215, R185K)
ALX1 = ALX1 (Homo sapiens, UniProt Q15699 118-204, L144R)
HOXA2 [3] = target: HOXA2 (Homo sapiens, UniProt O43364 129-215, Y150S)
HOXA2 [4] = target: HOXA2 (Homo sapiens, UniProt O43364 129-215)
NKX3-2 [5] = target: NKX3-2 (Homo sapiens, UniProt P78367 192-278, P234S)
NKX3-2 [6] = target: NKX3-2 (Homo sapiens, UniProt P78367 192-278)
CRX = CRX (Homo sapiens, UniProt O43186 26-111, R41L)
VAX1 [7] = target: VAX1 (Homo sapiens, UniProt Q5SQQ9 86-172)
VAX1 [8] = target: VAX1 (Homo sapiens, UniProt Q5SQQ9 86-172, T142I)
VAX1 [9] = target: VAX1 (Homo sapiens, UniProt Q5SQQ9 86-172, K157R)
Sequence of VAX1 (Homo sapiens, UniProt Q5SQQ9 86-172, K157R) (Q5SQQ9 86-172 K157R): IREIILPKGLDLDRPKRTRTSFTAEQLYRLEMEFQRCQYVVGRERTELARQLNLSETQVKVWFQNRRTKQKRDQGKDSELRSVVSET

Sequence of HOXA2 (Homo sapiens, UniProt O43364 129-215, R185K) (O43364 129-215 R185K): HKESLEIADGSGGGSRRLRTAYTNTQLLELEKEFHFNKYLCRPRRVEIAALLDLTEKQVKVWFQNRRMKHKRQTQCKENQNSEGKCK
Sequence of VAX1 (Homo sapiens, UniProt Q5SQQ9 86-172, T142I) (Q5SQQ9 86-172 T142I): as the sequence (Q5SQQ9 86-172 K157R) above, with T57I, R72K counted along it
Sequence of HOXA2 (Homo sapiens, UniProt O43364 129-215, R185T) (O43364 129-215 R185T): as the sequence (O43364 129-215 R185K) above, with K57T counted along it
Sequence of HOXA2 (Homo sapiens, UniProt O43364 129-215) (O43364 129-215): as the sequence (O43364 129-215 R185K) above, with K57R counted along it
Sequence of HOXA2 (Homo sapiens, UniProt O43364 129-215, Y150S) (O43364 129-215 Y150S): as the sequence (O43364 129-215 R185K) above, with Y22S, K57R counted along it
Sequence of VAX1 (Homo sapiens, UniProt Q5SQQ9 86-172) (Q5SQQ9 86-172): as the sequence (Q5SQQ9 86-172 K157R) above, with R72K counted along it
Sequence of ALX1 (Q15699 118-204 L144R): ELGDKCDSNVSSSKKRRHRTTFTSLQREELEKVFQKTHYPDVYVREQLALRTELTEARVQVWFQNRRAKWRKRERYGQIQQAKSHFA
Sequence of CRX (O43186 26-111 R41L): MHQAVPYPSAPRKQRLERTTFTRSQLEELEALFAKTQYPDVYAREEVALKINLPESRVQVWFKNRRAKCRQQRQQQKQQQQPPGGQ
Sequence of NKX3-2 (Homo sapiens, UniProt P78367 192-278, P234S) (P78367 192-278 P234S): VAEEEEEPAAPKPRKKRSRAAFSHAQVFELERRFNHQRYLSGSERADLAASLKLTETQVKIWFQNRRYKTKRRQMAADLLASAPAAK
Sequence of NKX3-2 (Homo sapiens, UniProt P78367 192-278) (P78367 192-278): as the sequence (P78367 192-278 P234S) above, with S43P counted along it

CTGATTAA
binding signal (HOXA2 [1]): 11.9 upbm affinity estimate (log intensity, higher = more binding, comparable within an allelic series)
binding signal (HOXA2 [2]): 12.9 upbm affinity estimate (log intensity, higher = more binding, comparable within an allelic series)
binding signal (ALX1): 11.1 upbm affinity estimate (log intensity, higher = more binding, comparable within an allelic series)
binding signal (HOXA2 [3]): 10.8 upbm affinity estimate (log intensity, higher = more binding, comparable within an allelic series)
binding signal (HOXA2 [4]): 11.5 upbm affinity estimate (log intensity, higher = more binding, comparable within an allelic series)

AGAATTAT
binding signal (HOXA2 [1]): 9.79 upbm affinity estimate (log intensity, higher = more binding, comparable within an allelic series)
binding signal (HOXA2 [2]): 11.6 upbm affinity estimate (log intensity, higher = more binding, comparable within an allelic series)
binding signal (HOXA2 [3]): 10.7 upbm affinity estimate (log intensity, higher = more binding, comparable within an allelic series)
binding signal (HOXA2 [4]): 9.68 upbm affinity estimate (log intensity, higher = more binding, comparable within an allelic series)

AACCGGGC
binding signal (HOXA2 [1]): 7.08 upbm affinity estimate (log intensity, higher = more binding, comparable within an allelic series)
binding signal (HOXA2 [2]): 10.3 upbm affinity estimate (log intensity, higher = more binding, comparable within an allelic series)
binding signal (HOXA2 [3]): 10.3 upbm affinity estimate (log intensity, higher = more binding, comparable within an allelic series)
binding signal (NKX3-2 [5]): 10.4 upbm affinity estimate (log intensity, higher = more binding, comparable within an allelic series)
binding signal (HOXA2 [4]): 7.35 upbm affinity estimate (log intensity, higher = more binding, comparable within an allelic series)
binding signal (NKX3-2 [6]): 10.4 upbm affinity estimate (log intensity, higher = more binding, comparable within an allelic series)

ACTAATGC
binding signal (HOXA2 [1]): 10.2 upbm affinity estimate (log intensity, higher = more binding, comparable within an allelic series)
binding signal (HOXA2 [2]): 12.2 upbm affinity estimate (log intensity, higher = more binding, comparable within an allelic series)
binding signal (HOXA2 [3]): 10.7 upbm affinity estimate (log intensity, higher = more binding, comparable within an allelic series)
binding signal (CRX): 10.1 upbm affinity estimate (log intensity, higher = more binding, comparable within an allelic series)
binding signal (HOXA2 [4]): 10.5 upbm affinity estimate (log intensity, higher = more binding, comparable within an allelic series)

TACTTTAA
binding signal (HOXA2 [1]): 9.67 upbm affinity estimate (log intensity, higher = more binding, comparable within an allelic series)
binding signal (HOXA2 [2]): 11.6 upbm affinity estimate (log intensity, higher = more binding, comparable within an allelic series)
binding signal (HOXA2 [3]): 10.8 upbm affinity estimate (log intensity, higher = more binding, comparable within an allelic series)
binding signal (HOXA2 [4]): 9.6 upbm affinity estimate (log intensity, higher = more binding, comparable within an allelic series)

CAGTTAAG
binding signal (HOXA2 [1]): 9.01 upbm affinity estimate (log intensity, higher = more binding, comparable within an allelic series)
binding signal (HOXA2 [2]): 11.5 upbm affinity estimate (log intensity, higher = more binding, comparable within an allelic series)
binding signal (HOXA2 [4]): 8.89 upbm affinity estimate (log intensity, higher = more binding, comparable within an allelic series)

AAGGCCCC
binding signal (HOXA2 [1]): 7.25 upbm affinity estimate (log intensity, higher = more binding, comparable within an allelic series)
binding signal (HOXA2 [2]): 10.3 upbm affinity estimate (log intensity, higher = more binding, comparable within an allelic series)
binding signal (HOXA2 [3]): 10.3 upbm affinity estimate (log intensity, higher = more binding, comparable within an allelic series)
binding signal (HOXA2 [4]): 7.19 upbm affinity estimate (log intensity, higher = more binding, comparable within an allelic series)

GGGAGCCC
binding signal (HOXA2 [1]): 7.4 upbm affinity estimate (log intensity, higher = more binding, comparable within an allelic series)
binding signal (HOXA2 [2]): 10.3 upbm affinity estimate (log intensity, higher = more binding, comparable within an allelic series)
binding signal (VAX1 [7]): 7.23 upbm affinity estimate (log intensity, higher = more binding, comparable within an allelic series)
binding signal (VAX1 [8]): 7.09 upbm affinity estimate (log intensity, higher = more binding, comparable within an allelic series)
binding signal (HOXA2 [3]): 10.5 upbm affinity estimate (log intensity, higher = more binding, comparable within an allelic series)
binding signal (HOXA2 [4]): 7.35 upbm affinity estimate (log intensity, higher = more binding, comparable within an allelic series)
binding signal (VAX1 [9]): 7.13 upbm affinity estimate (log intensity, higher = more binding, comparable within an allelic series)

CCCCCTCC
binding signal (HOXA2 [1]): 6.95 upbm affinity estimate (log intensity, higher = more binding, comparable within an allelic series)
binding signal (HOXA2 [2]): 9.98 upbm affinity estimate (log intensity, higher = more binding, comparable within an allelic series)
binding signal (HOXA2 [3]): 10.1 upbm affinity estimate (log intensity, higher = more binding, comparable within an allelic series)
binding signal (HOXA2 [4]): 6.89 upbm affinity estimate (log intensity, higher = more binding, comparable within an allelic series)

GTAATGAC
binding signal (HOXA2 [1]): 12 upbm affinity estimate (log intensity, higher = more binding, comparable within an allelic series)
binding signal (HOXA2 [2]): 13.1 upbm affinity estimate (log intensity, higher = more binding, comparable within an allelic series)
binding signal (VAX1 [8]): 12.3 upbm affinity estimate (log intensity, higher = more binding, comparable within an allelic series)
binding signal (HOXA2 [3]): 10.8 upbm affinity estimate (log intensity, higher = more binding, comparable within an allelic series)
binding signal (HOXA2 [4]): 12.1 upbm affinity estimate (log intensity, higher = more binding, comparable within an allelic series)

CCCCCCCG
binding signal (HOXA2 [1]): 6.93 upbm affinity estimate (log intensity, higher = more binding, comparable within an allelic series)
binding signal (HOXA2 [2]): 9.85 upbm affinity estimate (log intensity, higher = more binding, comparable within an allelic series)
binding signal (HOXA2 [3]): 10.2 upbm affinity estimate (log intensity, higher = more binding, comparable within an allelic series)
binding signal (HOXA2 [4]): 7.13 upbm affinity estimate (log intensity, higher = more binding, comparable within an allelic series)

GGATATTA
binding signal (HOXA2 [1]): 10.4 upbm affinity estimate (log intensity, higher = more binding, comparable within an allelic series)
binding signal (HOXA2 [2]): 12 upbm affinity estimate (log intensity, higher = more binding, comparable within an allelic series)
binding signal (HOXA2 [3]): 10.8 upbm affinity estimate (log intensity, higher = more binding, comparable within an allelic series)
binding signal (HOXA2 [4]): 10.6 upbm affinity estimate (log intensity, higher = more binding, comparable within an allelic series)

GGAGGCGA
binding signal (HOXA2 [1]): 7.15 upbm affinity estimate (log intensity, higher = more binding, comparable within an allelic series)
binding signal (HOXA2 [2]): 10.6 upbm affinity estimate (log intensity, higher = more binding, comparable within an allelic series)
binding signal (HOXA2 [3]): 10.4 upbm affinity estimate (log intensity, higher = more binding, comparable within an allelic series)
binding signal (HOXA2 [4]): 7.38 upbm affinity estimate (log intensity, higher = more binding, comparable within an allelic series)

CGATTACA
binding signal (HOXA2 [1]): 10.3 upbm affinity estimate (log intensity, higher = more binding, comparable within an allelic series)
binding signal (HOXA2 [2]): 12 upbm affinity estimate (log intensity, higher = more binding, comparable within an allelic series)
binding signal (HOXA2 [3]): 10.7 upbm affinity estimate (log intensity, higher = more binding, comparable within an allelic series)
binding signal (HOXA2 [4]): 9.9 upbm affinity estimate (log intensity, higher = more binding, comparable within an allelic series)

CTGGGGCC
binding signal (HOXA2 [1]): 7.14 upbm affinity estimate (log intensity, higher = more binding, comparable within an allelic series)
binding signal (HOXA2 [2]): 10.1 upbm affinity estimate (log intensity, higher = more binding, comparable within an allelic series)
binding signal (HOXA2 [3]): 10.3 upbm affinity estimate (log intensity, higher = more binding, comparable within an allelic series)
binding signal (HOXA2 [4]): 7.16 upbm affinity estimate (log intensity, higher = more binding, comparable within an allelic series)

CTCATTAC
binding signal (HOXA2 [1]): 12.5 upbm affinity estimate (log intensity, higher = more binding, comparable within an allelic series)
binding signal (HOXA2 [2]): 13.2 upbm affinity estimate (log intensity, higher = more binding, comparable within an allelic series)
binding signal (VAX1 [7]): 13 upbm affinity estimate (log intensity, higher = more binding, comparable within an allelic series)
binding signal (VAX1 [8]): 12.7 upbm affinity estimate (log intensity, higher = more binding, comparable within an allelic series)
binding signal (HOXA2 [3]): 10.8 upbm affinity estimate (log intensity, higher = more binding, comparable within an allelic series)
binding signal (HOXA2 [4]): 12.3 upbm affinity estimate (log intensity, higher = more binding, comparable within an allelic series)
binding signal (VAX1 [9]): 12.8 upbm affinity estimate (log intensity, higher = more binding, comparable within an allelic series)

AATTGCTC
binding signal (HOXA2 [1]): 10.4 upbm affinity estimate (log intensity, higher = more binding, comparable within an allelic series)
binding signal (HOXA2 [2]): 12 upbm affinity estimate (log intensity, higher = more binding, comparable within an allelic series)
binding signal (HOXA2 [3]): 10.6 upbm affinity estimate (log intensity, higher = more binding, comparable within an allelic series)
binding signal (HOXA2 [4]): 10.2 upbm affinity estimate (log intensity, higher = more binding, comparable within an allelic series)

ACACTAAT
binding signal (HOXA2 [1]): 11.5 upbm affinity estimate (log intensity, higher = more binding, comparable within an allelic series)
binding signal (HOXA2 [2]): 12.6 upbm affinity estimate (log intensity, higher = more binding, comparable within an allelic series)
binding signal (HOXA2 [3]): 10.9 upbm affinity estimate (log intensity, higher = more binding, comparable within an allelic series)
binding signal (HOXA2 [4]): 11.3 upbm affinity estimate (log intensity, higher = more binding, comparable within an allelic series)

CCACCCCC
binding signal (HOXA2 [1]): 7.29 upbm affinity estimate (log intensity, higher = more binding, comparable within an allelic series)
binding signal (HOXA2 [2]): 10.2 upbm affinity estimate (log intensity, higher = more binding, comparable within an allelic series)
binding signal (HOXA2 [3]): 10.4 upbm affinity estimate (log intensity, higher = more binding, comparable within an allelic series)
binding signal (HOXA2 [4]): 6.98 upbm affinity estimate (log intensity, higher = more binding, comparable within an allelic series)
